# In the library only some 3% were active in any assay of this set; here they are far more common.
# FBA Mtb inh – Mtb FBA enzyme inhibitors, primary screen, biochemical, fluorescence, strain H37Rv | Fructose-bisphosphate aldolase (Mycobacterium tuberculosis (strain ATCC 25618 / H37Rv)), … | purified M. tuberculosis FBA, fluorescence read-out | inhibition, % at 1 µM | 2.3% of 360,000 active | AID 588726, 2011; in the data active = inhibition above about 27%;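 note: 0% = vehicle and 100% = reference inhibitor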
# Target sequence (P9WQA3 whole entry, looked up): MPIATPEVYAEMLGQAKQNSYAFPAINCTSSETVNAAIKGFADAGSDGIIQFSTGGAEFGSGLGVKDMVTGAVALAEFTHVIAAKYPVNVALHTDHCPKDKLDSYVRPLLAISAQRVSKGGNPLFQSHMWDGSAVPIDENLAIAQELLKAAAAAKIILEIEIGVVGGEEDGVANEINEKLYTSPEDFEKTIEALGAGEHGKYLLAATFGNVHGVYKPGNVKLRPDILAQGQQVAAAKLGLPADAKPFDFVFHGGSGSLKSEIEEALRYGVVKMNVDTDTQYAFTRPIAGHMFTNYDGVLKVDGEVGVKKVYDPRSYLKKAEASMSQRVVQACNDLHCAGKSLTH
# BH1578 lux ind – inducers of Vibrio cholerae quorum light production without autoinducers, primary screen, BH1578 luxS cqsA deficient, single point; V. cholerae BH1578 lux reporter, luminescence, 6 h; activation, % at 18.7 µM; 0.16% of 350,000 active; in the data active = activation mostly above about 9.7%, no sharp cut-off
# Mtb BioA inh – M. tuberculosis BioA enzyme inhibitors, primary screen, biochemical, plate reader, single point, HTS; purified M. tuberculosis BioA enzyme; inhibition, % at 9.99 µM; 0.096% of 360,000 active; AID 602481, 2012; in the data active = inhibition above about 40%
# GDH-TPI counter – GDH-TPI coupling enzyme inhibitors, primary screen, artefact control for M. tuberculosis FBA inhibitor project, biochemical, absorbance, full deck | 1.2% of 360,000 active | inhibition, % at 4.8 µM | GDH-TPI coupled enzyme counterscreen, NADH absorbance; in the data active = inhibition above about 30%;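 note: 0% = DMSO wells and 100% = wells lacking the enzyme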
# Active calls of the source: *; i = inactive; x = no result given; + = active, no number.
SMILES,FBA Mtb inh,BH1578 lux ind,Mtb BioA inh,GDH-TPI counter
c1ccc(-c2nc3ccccc3s2)nc1,4,i,-1,1
COc1ccc(S(=O)(=O)Nc2ccc3c(c2)OC[C@@H](C)N(C)C[C@@H](C)[C@H](OC)CN(C)C3=O)cc1,x,x,-16,x
C[C@H](CO)N1C[C@H](C)[C@H](CN(C)CC2CC2)Oc2ccc(NC(=O)Nc3ccc(F)cc3)cc2CC1=O,x,x,0,x
CC(=O)c1ccc(N2CCN(C(=O)c3ccc4c(=O)n(-c5ccccc5)c(=O)[nH]c4c3)CC2)cc1,0,i,-3,35*
COc1ccc(C2SCC(=O)N2c2c(C)n(C)n(-c3ccccc3)c2=O)c(OC)c1 (configuration not stated),-1,i,-1,3
O=C(Cn1cc(C(=O)c2ccco2)c2ccccc21)Nc1ccccc1,-3,x,-1,34*
CCOCCCNC(=O)c1c(N)n(-c2ccc3c(c2)OCO3)c2nc3ccccc3nc12,5,0,x,2
CC(C)(C)C(=O)c1sc(Nc2ccccc2)nc1N,-3,i,2,40*
CCOc1cc(/C=N/NC(=O)C(=O)N/N=C/c2ccc(O)c(OCC)c2)ccc1O,-3,-1,-1,51*
Cc1cc(=O)[nH]c(N/N=C/c2cc(C)n(CC(F)(F)F)c2C)n1,3,-4,0,40*
COC(=O)c1ccccc1NC(=O)N1CCN(c2ccccc2F)CC1,4,0,3,9
CCc1ccc2c(c1)c1nnc(NN)nc1n2C,2,1,0,23
Cc1cc(C)c([N+](=O)[O-])cc1-c1ccc(/C=N/c2c(-c3ccco3)nc3ccccn23)o1,1,0,x,33*
CCc1ccc(/C=N\NC(=O)c2ccc(Br)o2)s1,-2,0,2,47*
C[C@@H]1CN([C@@H](C)CO)C(=O)c2cc(NC(=O)NC3CCCCC3)ccc2O[C@@H](C)CCCCO[C@H]1CN(C)S(=O)(=O)c1ccc(F)cc1,x,x,0,x
CCOC(=O)c1c(NCC(C)C)c2ccccc2[nH]c1=O,0,17*,1,-2
O=C(N/N=C/C(Br)=C\c1ccccc1)c1n[nH]c2c1CCC2,1,-1,x,24
CC(CC(=O)Nc1ccc2c(c1)c(=O)n(C)n2Cc1ccc(F)cc1)C(F)(F)F (configuration not stated),148*,0,-1,-4
C[C@@H]1CCCCO[C@@H](CN(C)C(=O)c2ccccc2)[C@H](C)CN([C@H](C)CO)C(=O)c2cc(NS(=O)(=O)c3cn(C)cn3)ccc2O1,x,x,0,x
COc1cccc(/C=N/Nc2ccnc(=O)[nH]2)c1O,-2,1,0,36*
CC(C)C#Cc1ccc2c(c1)O[C@H](CN(C)C(=O)c1ccncc1)[C@@H](C)CN([C@H](C)CO)S2(=O)=O,x,x,1,x
Cc1cc(=O)n2c(nc3ccccc32)s1,-2,0,1,5
CCOC(=O)Oc1ccc2c(=O)c(Oc3cccc(C)c3)coc2c1,16,0,-5,16
CC(C)(C)Nc1ncnc2sc(-c3ccccc3)cc12,20,-1,0,16
Cc1cc(N/N=C/c2ccccc2)nc(N2CCOCC2)n1,-1,0,1,26
SMILES,FBA Mtb inh,BH1578 lux ind,Mtb BioA inh,GDH-TPI counter
Cc1ccc(C2C3=C(CC(C)(C)CC3=O)N(CCN3CCOCC3)C3=C2C(=O)CC(C)(C)C3)cc1,29*,i,10,7
NC(=O)c1ccccc1OCC(=O)c1ccc(Cl)cc1,3,0,x,-4
O=c1cc(CN2CCN(Cc3ccccc3)CC2)c2ccc(O)cc2o1,153*,5,-1,8
Cc1c(C)c2c(OCC(=O)N3CCC[C@H]3C(=O)O)cc3c(c2oc1=O)CCC(C)(C)O3,+,0,0,13
COCC(=O)N(C)C[C@H]1Oc2cc(C#C[C@H](C)O)ccc2S(=O)(=O)N([C@H](C)CO)C[C@@H]1C,x,x,1,x
CCCCc1cc(=O)oc2c(C)c(OCC(=O)NCc3ccccn3)ccc12,3,0,-2,-12
Cc1c(Cc2ccccc2)c(=O)oc2cc(OCC(=O)c3ccccc3)ccc12,11,0,x,-3
CCOC(=O)c1sc(NC(=O)c2ccc(=O)[nH]c2)nc1C,4,-1,-1,31*
Cc1cccc(C2=NN(c3ccc(Br)cc3)[C@@H](C(=O)N3CCOC3=O)[C@@H]2c2ccc(F)cc2)c1,42*,i,-4,11
N#C/C(=C\c1ccco1)C(=O)Nc1cccc2ncccc12,3,1,x,33*
O=C(CSc1nnc(NC(=O)c2ccco2)s1)NC1CCCC1,-3,-2,-1,40*
Cc1cc(=O)n2c3ccccc3n(CC(O)CN3CCCCC3)c2c1C#N (configuration not stated),20,1,x,50*
C[C@H]1CN([C@@H](C)CO)C(=O)c2cc(-c3ccc(C#N)cc3)cnc2O[C@H]1CN(C)C(=O)CN(C)C,x,x,-3,x
Cn1c(=O)c2cc(NC(=O)CCc3cccnc3)ccc2n1Cc1ccc(F)cc1,175*,0,19,8
CCCC(=O)Nc1ccc2c(c1)OC[C@H](C)N(C(=O)c1ccncc1)C[C@@H](C)[C@@H](OC)CN(C)C2=O,x,x,0,x
O=C(CC1CCCCC1)NCC1CCCO1 (configuration not stated),-1,17*,-2,1
O=C(N/N=C/c1ccc(Cl)s1)c1ccccc1[N+](=O)[O-],0,-1,5,31*
COc1ccc(NC(=O)Nc2cccc3c2O[C@@H](CN(C)C(=O)Nc2ccc(OC)cc2)[C@H](C)CN([C@H](C)CO)C3=O)cc1,x,x,0,x
Cc1cc(Br)ccc1Nc1nc(N)nc(N)c1N=O,5,i,-1,32*
CCC(=O)c1cc2c(C)cc(=O)oc2c(C)c1O,3,-1,1,7
N#C/C(=C\c1cccc(O)c1)c1nc2ccccc2o1,7,0,0,35*
COc1ccc(C(=O)c2c(-c3ccc(OC)cc3)oc3ccc(-c4cc(OC)c(OC)c(OC)c4)cc23)cc1,9,i,0,37*
CCOc1cc(/C=N/Nc2ncnc(Cl)c2N)ccc1O,-3,0,19,33*
Cc1noc(C)c1NC(=O)Nc1ccc2c(c1)C(=O)N([C@@H](C)CO)C[C@H](C)[C@@H](CN(C)Cc1ccc(C(=O)O)cc1)OCCCC[C@H](C)O2,x,x,-1,x
COc1ccc(S(=O)(=O)Nc2ccc3c(c2)C(=O)N([C@@H](C)CO)C[C@@H](C)[C@H](CN(C)S(=O)(=O)c2ccc(OC)cc2)O3)cc1,x,x,3,x
CCOc1cc(/C=C2/NC(=O)N(Cc3ccccc3F)C2=O)ccc1O,-2,0,-3,40*
CC(=O)N(C)C[C@@H]1Oc2ncc(C#C[C@H](C)O)cc2C(=O)N([C@H](C)CO)C[C@@H]1C,x,x,-2,x
COc1cccc(C(=O)N/N=C/C(Br)=C/c2ccccc2)c1,2,-1,-5,40*
CCC1(CC)Cc2ccccc2-c2nc(-c3ccccc3)oc(=O)c21,3,32*,-2,2

# Screening data: PubChem BioAssay, several laboratories
